Rows were chosen to be rich in hits. Some 3.5% of all compounds tested hit in one or more screens of this group.
GPR151 ag = activators of human GPR151; activation, % at 11.2 µM; actives 1% (n = 650,000); PathHunter beta-arrestin GPR151 cells, luminescence; AID 1508602; in the data active = activation above about 4.9%;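 note: 0% = median of compound wells and 100% = cells with positive control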
TEAD-YAP inh = TEAD-YAP interaction inhibition | HEK-TIYL cells, TEAD-Gal4/YAP UAS-luciferase luminescence | inhibition, % at 9.12 µM | actives 1.4% (n = 640,000) | AID 1259422; in the data active = inhibition above about 32%;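 note: 0% = median of test compound wells and 100% = reference inhibitor wells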
FBW7 activator = activators of human E3 ligase FBW7. AlphaScreen FBW7–phospho-cyclin E peptide binding, activator screen. normalized activity (activation), % at 26.1 µM. actives 0.13% (n = 650,000); in the data active = normalized activity above about 1.9%;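 note: purified mutant Fbw7 with reduced substrate affinity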
MITF primary = blocks human microphthalmia-associated transcription factor | O75030 | AlphaScreen MITF homodimerization, bead proximity signal | inhibition, % at 2.6 µM | actives 0.91% (n = 650,000) | AID 1259374; in the data active = inhibition above about 50%;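 note: 0% = vehicle wells with protein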
GPR151 confirm = human GPR151 activation, confirmation screen. GPR151 PathHunter beta-arrestin cells, luminescence, 90 min; % of EA-reagent control over plate median. 6,700 tested, under 10 active. shares compounds with GPR151 ag. activation, % at 11.2 µM;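 active = mean percent activation across replicates above the confirmation screen cutoff of 4.91%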
GPR119 counter = activates human GPR119 in a GPR151 counter-screen; shares compounds with GPR151 ag; GPR119 PathHunter beta-arrestin cells, luminescence, 90 min; 0 = compound-well median, 100 = enzyme-acceptor control; activation, % at 11.2 µM; actives 0.3% (n = 6,700);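 active = mean percent activation in the counterscreen above 29.09%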;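 note: counterscreen on off-target GPR119 to flag nonselective hits from the GPR151 activator screen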
Target sequence (Q8TDV5 whole entry, looked up): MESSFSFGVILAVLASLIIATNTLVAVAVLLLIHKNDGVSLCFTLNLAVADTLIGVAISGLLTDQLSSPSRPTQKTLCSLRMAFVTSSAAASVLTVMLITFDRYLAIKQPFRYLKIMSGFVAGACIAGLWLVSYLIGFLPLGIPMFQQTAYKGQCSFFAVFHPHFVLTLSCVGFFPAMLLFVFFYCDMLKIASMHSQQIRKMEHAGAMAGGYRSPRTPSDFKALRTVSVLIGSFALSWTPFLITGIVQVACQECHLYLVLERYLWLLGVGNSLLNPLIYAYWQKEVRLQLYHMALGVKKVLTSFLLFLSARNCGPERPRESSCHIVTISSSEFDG
The depositor's hits bear a star.

Screening O=C1NC(N2CCOCC2)=N/C1=C/c1ccc2c(c1)OCO2 returned GPR151 ag 9.4*, TEAD-YAP inh -15, FBW7 activator 0, MITF primary 5, GPR151 confirm 0 and GPR119 counter 6.
Screening Cc1cc(C)n2nc(C(=O)Nc3ccccc3Cc3ccccc3)nc2n1 returned GPR151 ag 0, TEAD-YAP inh 2, FBW7 activator 0 and MITF primary 8.
For COc1cc(NC(=O)c2sc3nc(N)c(C#N)cc3c2N)cc(OC)c1OC the results were GPR151 ag 1, TEAD-YAP inh -11, FBW7 activator 0 and MITF primary 29.
COc1ccc(/C(C)=N\NC(=O)COc2ccc(C)cc2[N+](=O)[O-])cc1OC was read as GPR151 ag 7.4*, TEAD-YAP inh -3, FBW7 activator 0, MITF primary 1, GPR151 confirm 0 and GPR119 counter 1.
CN1CCCN(Cc2ccccc2Cl)CC1 was read as GPR151 ag 1, TEAD-YAP inh 0, FBW7 activator 0 and MITF primary 26.
O=C(c1ccc(-c2cccc(Cl)c2Cl)o1)N1CCOCC1 was read as GPR151 ag 7.3*, TEAD-YAP inh -77, FBW7 activator 0, MITF primary 10, GPR151 confirm 0 and GPR119 counter -2.
For CCCOc1ccc(-c2nnc(SCC(N)=O)n2-c2ccccc2)cc1 the results were GPR151 ag 5.3*, TEAD-YAP inh 8, FBW7 activator 0, MITF primary -2, GPR151 confirm 0 and GPR119 counter 3.
For COc1ccc(-c2ocnc2C(=O)NCCN2CCCCCC2)cc1OC the results were GPR151 ag 1, TEAD-YAP inh 3, FBW7 activator 0 and MITF primary 14.
`COCCNC(=O)c1ccc2c(=O)n(Cc3ccco3)c(SCC(=O)N3CCN(c4ccccc4)CC3)nc2c1` gave GPR151 ag 0, TEAD-YAP inh 28, FBW7 activator 0 and MITF primary -7.
O=C(Cn1ccc([N+](=O)[O-])n1)NCc1cccnc1 was read as GPR151 ag 8.9*, TEAD-YAP inh 14, FBW7 activator 0, MITF primary 4, GPR151 confirm -1 and GPR119 counter -6.
Screening CN(c1ccccc1)S(=O)(=O)c1ccc(C(=O)Nc2nc3c(s2)C(=O)CC(C)(C)C3)cc1 returned GPR151 ag -1, TEAD-YAP inh 3, FBW7 activator 0 and MITF primary 1.
For CCCc1nnc(SCC(=O)NC(C)(C)C)n1CC1CCCO1 (configuration not stated) the results were GPR151 ag 0, TEAD-YAP inh -2, FBW7 activator 0 and MITF primary 0.
Screening O=C(CCOc1ccccc1)Nc1ccnn1C1CCN(C(=O)CCc2ccccc2)CC1 returned GPR151 ag 5.7*, TEAD-YAP inh -6, FBW7 activator 0, MITF primary 1, GPR151 confirm 0 and GPR119 counter 5.
CN1CCOCCOCCOCCOCCOCC1 was read as GPR151 ag 6.3*, TEAD-YAP inh -5, FBW7 activator 0, MITF primary 0, GPR151 confirm 0 and GPR119 counter -7.
Screening Cc1ccc(C)c(N(CC(=O)NC(C(C)C)C(C)C)S(C)(=O)=O)c1 returned GPR151 ag 5.9*, TEAD-YAP inh 2, FBW7 activator 0, MITF primary 1, GPR151 confirm -1 and GPR119 counter 3.
For Cc1cc(=O)[nH]c(NC2CCN(S(=O)(=O)c3cccc([N+](=O)[O-])c3)CC2)n1 the results were GPR151 ag -1, TEAD-YAP inh 3, FBW7 activator 1 and MITF primary 6.
Screening Cc1c(Cl)c(C(F)(F)F)nn1CC(=O)Nc1cccc(Cl)c1Cl returned GPR151 ag 0, TEAD-YAP inh 5, FBW7 activator 0 and MITF primary 13.
`CCOC(=O)c1c(NC(C)=O)sc2cc(Br)ccc12` gave GPR151 ag 2, TEAD-YAP inh 2, FBW7 activator 0 and MITF primary -3.
For O=C(Nc1c[nH]c(=O)[nH]c1=O)c1ccc(N2C(=O)C3C4C=CC(C4)C3C2=O)cc1 (configuration not stated) the results were GPR151 ag 6.7*, TEAD-YAP inh 4, FBW7 activator 0, MITF primary 15, GPR151 confirm 0 and GPR119 counter 6.

Screens as filed in PubChem.
